Laboratory results reported in PubChem BioAssay (NCATS).
Inconclusive results are not listed. Calls of active or inactive are those of the source. Calls come from the whole dose curve; as a rule, active = well fitted cell-killing curve with a large enough effect; inconclusive = small, poorly fitted or top-dose-only effect; inactive = no such curve, though single readings can be large or run the other way.

Test: qHTS of pediatric cancer cell lines to identify multiple opportunities for drug repurposing: Primary screen for MG 63 (6-TG R) cells (AID 1347105); note: nearly all actives have a fitted effect of over 50% in size
Details: MG 63 (6-TG R) viability, CellTiter-Glo, 48 h; series mostly up to 46 µM
Text: Drug repurposing or repositioning has been offered as a strategy for drug development in oncology programs. This approach has special potential for childhood cancers and other rare or orphan diseases, where the expected return on new drug development has been a disincentive to pharmaceuticals. […] In this project we exploit the poly-pharmacology of drugs to discover new indications via phenotypic screening of a panel of 19 well-characterized cell lines derived from solid tumors seen in children and adolescents. The goal is to identify approved drugs with previously unrecognized anticancer properties that has the potential to reveal new mechanisms and biological processes involved in carcinogenesis or drug resistance. We employed a titration-based paradigm (quantitative high-throughput screening or qHTS), where all compounds were tested at multiple concentrations for their effect on cell viability. Concentration-response curves (CRCs) were derived directly from the primary screen, and both potency and efficacy values were used to identify compounds with robust bioactivity profiles. We screened the NIH Chemical Genomics Center (NCGC) Pharmaceutical Collection (NPC) and Mechanism Interrogation Plate (MIPE) small molecule collections of approved and investigational compounds against these cell lines; and measured metabolically active cells after 48 hours of compound treatment as a proxy for cell viability. […] Assay Submitter: Nathalia J. Martinez, National Center for Advancing Translational Sciences, National Institutes of Health, Rockville, MD, USA; email: natalia.martinez@nih.gov Shen, M et al. Quantitative high-throughput phenotypic screening of pediatric cancer cell lines identifies multiple opportunities for drug repurposing. Oncotarget 2017 Dec 19;9(4):4758-4772. PMID 29435139.
The cells were obtained from University of North Carolina (UNC), Pediatric Preclinical Testing Program (PPT), and Coriell Institute (CI). qHTS cell viability assay: Cells were assayed in growth media at a density of 500-1,000 cells/well. Five microliters of cells were dispensed into 1,536-well, white, solid-bottom, TC-treated plates (Greiner Bio One) using a multidrop dispenser and incubated at 37 degrees C, 5% CO2, under a humidified atmosphere for 5 hours. Twenty-three nanoliters of compounds and controls (neutral control DMSO or positive control bortezomib at final concentration of 2.3 µM) were subsequently transferred by Kalypsys pintool. For primary screens, the MIPE collection was tested at 11-point dilutions (final concentrations range from 0.78 nM to 46 µM) and the NPC collection at 8-point dilutions (final concentrations range from 0.59 nM to 46 µM). Compounds tested in follow-up screens were assayed at 11-point dilutions. Cells were incubated for 48 hours, followed by addition of 3 µL of CellTiter-Glo (Promega). After a 15 min incubation at room temperature, samples were analyzed for luminescence intensity using a ViewLux High-throughput CCD imager equipped with clear filters.
% is set by controls: 0 for no effect and ±100 for the full control effect.

| Compound | outcome | activity change, negative = cytotoxic |
| --- | --- | --- |
| O=C(O)Cn1c(C(=O)Nc2nc(-c3ccccc3Cl)cs2)cc2ccccc21 | inactive |  |
| CC(=O)SC[C@@H](Cc1ccccc1)C(=O)NCC(=O)OCc1ccccc1 | inactive |  |
| NC(N)=NCCN1CCCCCCC1 |  | 7.08% [at 0.597 µM] (inactive) |
| NS(=O)(=O)c1ccc(C(=O)O)cc1 | inactive |  |
| O=C(O)c1cc(=O)c2ccccc2o1 | inactive |  |
| C[C@]1(Cn2ccnn2)[C@H](C(=O)O)N2C(=O)C[C@H]2S1(=O)=O | inactive |  |
| O=C1C(c2[nH]c3ccccc3c2O)=Nc2ccccc21 | inactive |  |
| CC(O)CCCCn1c(=O)c2c(ncn2C)n(C)c1=O (stereo not given) | inactive |  |
| O=C(c1ccccc1)C(O)c1ccccc1 (stereo not given) | inactive |  |
| O=C(/C=C/c1ccc(O)c(O)c1)O[C@@H]1C[C@@](OC(=O)/C=C/c2ccc(O)c(O)c2)(C(=O)O)C[C@@H](O)[C@@H]1O | inactive |  |
| C[N+]1(C)CCCC(OC(=O)C(O)(c2ccccc2)c2ccccc2)C1 (stereo not given) | inactive |  |
| CNCc1ccccc1 | inactive |  |
| CN[C@@H]1[C@H](O)[C@H](NC)[C@H]2O[C@@]3(O)C(=O)C[C@@H](C)O[C@H]3O[C@@H]2[C@H]1O | inactive |  |
| CC(C)c1cc2c(cc1S(=O)(=O)O)[C@@]1(C)CCC[C@@](C)(C(=O)O)[C@@H]1CC2 | inactive |  |
| COCC(=O)Nc1c(I)c(C(=O)NCC(O)CO)c(I)c(C(=O)N(C)CC(O)CO)c1I (stereo not given) | inactive |  |
| CN1CC(=O)NC1=N | inactive |  |
| O=C(O)C(S)C(S)C(=O)O (stereo not given) | inactive |  |
| CCCCCCCCCCC(CO)CCCCCCCC (stereo not given) | inactive |  |
| O=c1[nH]c(=O)n([C@H]2C[C@H](O)[C@@H](CO)O2)cc1I | inactive |  |
| NC(=O)c1ccc([N+](=O)[O-])cc1Cl | inactive |  |

| Compound | outcome | activity change, negative = cytotoxic |
| --- | --- | --- |
| C=CCOc1ccccc1OCC(O)CNC(C)C (stereo not given) | inactive |  |
| Cc1ccc(S(=O)(=O)NC(=O)NC2CCCCCCC2)cc1 | inactive |  |
| CCCCCCCCCCCCCCCCC(C(=O)O)C(O)(CC(=O)O)C(=O)O (stereo not given) | inactive |  |
| CCN(CC)S(=O)(=O)c1ccc(C(=O)O)cc1 | inactive |  |
| C[n+]1ccccc1/C=N/O | inactive |  |
| CCN1CC(CCN2CCOCC2)C(c2ccccc2)(c2ccccc2)C1=O (stereo not given) | inactive |  |
| CC1CCN(CCCC(=O)c2ccc(F)cc2)CC1 | inactive |  |
| COc1nccnc1NS(=O)(=O)c1ccc(N)cc1 | inactive |  |
| C=CCN1C[C@H](C(=O)N(CCCN(C)C)C(=O)NCC)C[C@@H]2c3cccc4[nH]cc(c34)C[C@H]21 | inactive |  |
| CN1C[C@@H]2C[C@H]1CN2c1cc2c(cc1F)c(=O)c(C(=O)O)cn2C1CC1 | inactive |  |
| NC(=O)N[C@@H](CCC(=O)O)C(=O)O | inactive |  |
| Cc1ccsc1/C=C/C1=NCCCN1C | inactive |  |
| O=C(O)[C@@H]1[C@H]2C[C@H]3c4[nH]c5ccccc5c4CCN3C[C@@H]2CC[C@@H]1O | inactive |  |
| O=C(NCC(O)CO)c1c(I)c(C(=O)NCC(O)CO)c(I)c(N(CCO)C(=O)CO)c1I (stereo not given) | inactive |  |
| O=C(CN1CCNCC1)NC1CCCCC1 | inactive |  |
| Cc1c(C)c2c(c(C)c1OC(=O)c1cccnc1)CC[C@@](C)(CCC[C@H](C)CCC[C@H](C)CCCC(C)C)O2 | inactive |  |
| O=C(/C=C/c1ccccc1)OCc1ccccc1 | inactive |  |
| COc1ccc(C(=O)NCc2ccc(OCCN(C)C)cc2)cc1OC | inactive |  |
| CCCNC(C)C(=O)Nc1c(C)csc1C(=O)OC (stereo not given) | inactive |  |
| CC(=O)NS(=O)(=O)c1ccc(N)cc1 | inactive |  |
